The values that follow come from PubChem BioAssay (Tox21).

Several values for one entry are separate records, joined by “and”; a condition that tells them apart may be missing. Identical values can stand only once. Results filed as inconclusive are left out. More than one record can exist for a structure, and the calls need not agree. Activity calls are given as the source filed them. Unless noted, calls come from the whole dose curve; as a rule, active = well fitted curve in the direction sought with a large enough effect in the repeat runs; inconclusive = weak or mixed curves; inactive = no such curve, though single readings can be large; an effect the other way counts as inactive or inconclusive.

The nature of experiment [1]: qHTS assay for small molecule agonists of the p53 signaling pathway - cell viability (AID 651633; calls by dose curve; note: nearly all actives have a fitted effect of over 30% in size; note: potency is the fitted concentration of half-maximal effect). The method in brief:
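p53RE-bla cells, seeded at 4,000 per well and rested 5 h at 37 C/5% CO2, received compounds in DMSO for 16 h at 37 C. CellTiter-Glo was then added, and luminescence was read after 30 min at room temperature to gauge cytotoxicity.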
On the technique in general: Quantitative high-throughput screening tests each substance at several concentrations.

Experiment [2] can be described thus: qHTS assay for small molecules that induce genotoxicity in human embryonic kidney cells expressing luciferase-tagged ATAD5 - cell viability (AID 651634; calls by dose curve; note: nearly all actives have a fitted effect of over 25% in size; note: potency is the fitted concentration of half-maximal effect). The method in brief:
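HEK293T cells expressing luciferase-tagged ATAD5 were exposed to compound or DMSO for 15.5 hr at 37C, 5% CO2. Viability was then read as live-cell protease activity by CellTiter-Fluor fluorescence after 30 min at 37C.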

Experiment [3] is described as follows: qHTS assay for small molecule disruptors of the mitochondrial membrane potential - cell viability (AID 720634; calls by dose curve;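 note: human HepG2 liver cancer cells; series mostly up to about 83 µM; nearly all actives have a fitted effect of over 20% in size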). Put shortly:
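HepG2 cells seeded overnight at 37 C, then exposed to compound or DMSO for 1 hr at 37 C, 5% CO2. m-MPI dye added, then CellTiter-Glo for 30 min at room temperature; viability read as ATP luminescence.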

The nature of experiment [4]: qHTS assay for small molecule disruptors of the mitochondrial membrane potential (AID 720635). Note: potency is the fitted concentration of half-maximal effect. Put shortly: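 HepG2 cells (2,000/well) attached overnight at 37C, then took compound for 1 hr at 37C, 5% CO2. Mito-MPS dye was added for 30 min; fluorescence was read at 490/535 nm (monomers) and 540/590 nm (aggregates).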
A short description of experiment [5]: qHTS assay to test for compound auto fluorescence at 590 nm (red) in HepG2 cells (AID 720674). Note: potency is the fitted concentration of half-maximal effect. Put shortly:
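Intrinsic compound fluorescence in the red window (Ex/Em 540/590 nm) is measured in attached HepG2 cells exposed for 1 hr, DMSO vehicle as baseline, benchmarked to Rose Bengal sodium.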

Experiment [6] in a line: qHTS assay to test for compound auto fluorescence at 535 nm (green) in HepG2 cells (AID 720675). Note: potency is the fitted concentration of half-maximal effect.
Experiment [7] can be described thus: qHTS assay to test for compound auto fluorescence at 460 nm (blue) in HEK293 cells (AID 720678). Put shortly:
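Blue-channel (Ex/Em 405/460 nm) intensity measured in HEK293 cultures after overnight compound exposure at 37C; signal expressed relative to triamterene. Cells plated 2,000 per well in 10% dialyzed FBS medium and allowed 4-5 hr to attach.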

The nature of experiment [8]: qHTS assay to test for compound auto fluorescence at 590 nm (red) in HEK293 cells (AID 720679). Note: potency is the fitted concentration of half-maximal effect. Put shortly: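 Red-channel autofluorescence (Ex/Em 540/590 nm; Rose Bengal sodium reference) was measured after overnight 37C, 5% CO2 exposure of attached HEK293 cells, 2,000 per well in medium with 10% dialyzed FBS.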
A short description of experiment [9]: qHTS assay for small molecules that induce genotoxicity in human embryonic kidney cells expressing luciferase-tagged ATAD5 (AID 651632). Note: nearly all actives have a fitted effect of over 15% in size. Note: potency is the fitted concentration of half-maximal effect. Put shortly: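 HEK293T cells carrying a luciferase reporter tagged to ATAD5 were exposed to compound or DMSO vehicle for 16 hr at 37C, 5% CO2. Amplite was added, and after 30 min at room temperature luciferase activity was read as a marker of ATAD5 induction.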

The nature of experiment [10]: qHTS assay for small molecule agonists of the p53 signaling pathway (AID 651631; calls by dose curve; note: nearly all actives have a fitted effect of over 15% in size). The method in brief:
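Stably transfected HCT-116 cells (beta-lactamase behind p53 response elements) get compounds after a 5 h settling period; 16 h later at 37 °C, FRET substrate is loaded and fluorescence read after 2 h.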
Tags give direction and shape of the fitted curve or compound fluorescence and quenching.

As to `CC1=CC2C3CC(C=C3C)C2C1` (stereo not given), the Potency result in [1], in [2], in experiment [3], in [4], in [5] and in experiment [6] was “inactive” in each case. Further, in experiment [8], the Potency result is “inactive”. Further, in experiment [7], the compound was called inactive.

Consider `Cc1ccc2c(n1)Oc1ccc(C(C)C(=O)OCC(=O)N(C)C)cc1C2` (stereo not given), for which the Potency result in experiment [1], in experiment [2], in experiment [3], in experiment [5], in [6] and in [8] was “inactive” each time. The compound was called inactive in experiment [7].

With `O=C(O)c1ccccc1Nc1cccc(C(F)(F)F)c1`, the Potency entry in experiment [9], in experiment [2], in [3], in [5], in [6] and in [8] was “inactive” in each case. Further, in [4], the Potency is 26.6 µM (active) and 43.3 µM (active). The call in experiment [7] was inactive.

`CC(C(=O)O)c1cccc(C(=O)c2ccccc2)c1` (stereo not given): the Potency result in [10], in experiment [3], in experiment [4], in [5], in [6] and in experiment [8] was “inactive” each time. In addition, the compound was called inactive in [7].

On to `CCCCCCCCCC(=O)OC`, for which the Potency entry in experiment [9], in [1], in [2], in [3], in experiment [4] and in [5] was “inactive” each time. In addition, the Potency result in [6] and in experiment [8] was “inactive” throughout. In addition, the result in experiment [7] was inactive.

With `COC(=O)C1=C(C)NC(C)=C(C(=O)OCCN(C)Cc2ccccc2)C1c1cccc([N+](=O)[O-])c1` (stereo not given), the Potency entry in experiment [9], in [5], in experiment [6] and in experiment [8] was “inactive” in each case. In addition, the Potency in experiment [4] was 18.8 µM (active). For the same compound, in experiment [7], the compound was classed as inactive.

Consider `c1ccc2sc(SSN3CCOCC3)nc2c1`, for which the Potency entry in experiment [1], in experiment [2], in experiment [3], in experiment [5], in experiment [6] and in experiment [8] was “inactive” throughout. Further, in [4], the Potency is 34.3 µM (active) and 27.3 µM (active). Further, in experiment [7], the outcome was inactive.

`O=[N+]([O-])c1ccc2c(c1)Cc1ccccc1-2`: the Potency result in experiment [1], in [2], in experiment [5], in [6] and in experiment [8] was “inactive” in each case.

On to `O=C(/C=C/C=C/c1ccc2c(c1)OCO2)N1CCCCC1`, for which, in experiment [9], the Potency was 10.9 µM (active). Besides, the Potency entry in experiment [1], in experiment [2], in [3], in [5], in [6] and in experiment [8] was “inactive” each time. The compound was classed as inactive in experiment [7].

In the case of `COC(=O)Nc1nc2ccc(S(=O)c3ccccc3)cc2[nH]1` (stereo not given), the Potency entry in experiment [9], in [1], in [2], in experiment [3], in [4] and in experiment [5] was “inactive” throughout. Further, the Potency entry in experiment [6] and in experiment [8] was “inactive” each time. Besides, in [7], the compound was called inactive.

As to `c1cc(N(CC2CO2)CC2CO2)ccc1OCC1CO1` (stereo not given), the Potency is 13.7 µM (active) and 17.2 µM (active) in experiment [9]; 68.7 µM (active) in experiment [1]. Besides, the Potency entry in experiment [3], in experiment [4], in [5], in experiment [6] and in experiment [8] was “inactive” in each case. For the same compound, the compound was classed as inactive in [7].

`C/C=C/C(=O)O`: the Potency entry in experiment [1], in experiment [2], in experiment [5], in experiment [6] and in experiment [8] was “inactive” in each case.

`O=C(COc1ccc(Cl)cc1)N1CCN(Cc2ccc3c(c2)OCO3)CC1`: the Potency result in [9], in experiment [1], in [2], in [3], in experiment [4] and in experiment [5] was “inactive” in each case. For the same compound, the Potency result in experiment [6] and in experiment [8] was “inactive” each time. For the same compound, the call in [7] was inactive.

Consider `CCCC(=O)O`, for which the Potency entry in experiment [1], in experiment [2], in experiment [3], in [4], in experiment [5] and in experiment [6] was “inactive” in each case. The Potency result in experiment [8] was “inactive”. The outcome in [7] was inactive.

Consider `O=P(O)(O)O`, for which the Potency entry in experiment [2], in experiment [3], in [4], in experiment [5], in [6] and in experiment [8] was “inactive” each time. Besides, the call in experiment [7] was inactive.

As to `c1ccc(Nc2ccccc2)cc1`, the Potency result in experiment [9], in [1], in experiment [2], in experiment [3], in experiment [5] and in [6] was “inactive” throughout. Moreover, the Potency result in experiment [8] is “inactive”. Moreover, the Potency in [4] is 61.1 µM (active) and 19.3 µM (active).

With `Nc1ccc(Nc2ccccc2)cc1`, the Potency result in experiment [9], in [1], in [2], in [3], in [5] and in [6] was “inactive” in each case. Moreover, the Potency entry in [8] was “inactive”. In addition, in experiment [4], the Potency is 1.35 µM (active) and inactive. Further, in experiment [7], the call was inactive.

Consider `COc1ccccc1/C=C/C=O`, for which the Potency result in experiment [9], in [1], in experiment [2], in experiment [3], in experiment [4] and in [5] was “inactive” throughout. Besides, the Potency result in experiment [6] and in experiment [8] was “inactive” each time. For the same compound, the result in experiment [7] was inactive.

Take `O=C(c1ccccc1)c1ccccc1O`: the Potency result in experiment [2], in experiment [3], in experiment [5], in [6] and in experiment [8] was “inactive” each time. Moreover, the Potency entry in experiment [4] is “inactive and 61.1 µM (active)”. The result in experiment [7] was inactive.

Regarding `O=C1OC2(c3cc(Br)c(O)c(Br)c3Oc3c2cc(Br)c(O)c3Br)c2c(Cl)c(Cl)c(Cl)c(Cl)c21`, the Potency entry in experiment [9] and in experiment [3] was “inactive” each time. Further, the Potency in experiment [1] was 54.5 µM (active); in [2] it was 9.7 µM (active) and 37.1 µM (active); in experiment [5] it was 1.41 µM (active) and 7.94 µM (active); in experiment [6] it was 17.8 µM (active); in [8], 2.51 µM [fluorescent] (active) and 14.1 µM [fluorescent] (active). Besides, in experiment [7], the result was inactive.

`OC[C@H]1O[C@@H]2O[C@H]3[C@H](O)[C@@H](O)[C@@H](O[C@H]4[C@H](O)[C@@H](O)[C@@H](O[C@H]5[C@H](O)[C@@H](O)[C@@H](O[C@H]6[C@H](O)[C@@H](O)[C@@H](O[C@H]7[C@H](O)[C@@H](O)[C@@H](O[C@H]8[C@H](O)[C@@H](O)[C@@H](O[C@H]1[C@H](O)[C@H]2O)O[C@@H]8CO)O[C@@H]7CO)O[C@@H]6CO)O[C@@H]5CO)O[C@@H]4CO)O[C@@H]3CO`: the Potency result in experiment [1], in experiment [2], in [3], in experiment [5], in [6] and in experiment [8] was “inactive” in each case.

With `CCCc1c(OCCCCc2nn[nH]n2)ccc(C(C)=O)c1O`, the Potency entry in experiment [9], in [2], in experiment [3], in [5], in [6] and in experiment [8] was “inactive” in each case. Further, the Potency in [1] is 26.6 µM (active) and inactive; in [4] it was 26.6 µM (active). In [7], the result was inactive.

As for `CCCCC(CC)COCC1CO1` (stereo not given), the Potency result in [9], in [1], in experiment [2], in experiment [3], in experiment [4] and in experiment [5] was “inactive” in each case. The Potency entry in experiment [6] and in [8] was “inactive” throughout. For the same compound, in [7], the result was inactive.

`CN(C)C(=N)N=C(N)N`: the Potency entry in [1], in [2], in experiment [3], in experiment [4], in [5] and in [6] was “inactive” in each case. The Potency entry in [8] was “inactive”. The compound was called inactive in [7].
